Test results from PubChem BioAssay (NCATS).
Records with an inconclusive call do not appear. The source made the active and inactive calls. The call rests on the fitted dose curve; in most records, active means well fitted curve in the direction sought with a large enough effect; inconclusive means small, poorly fitted or top-dose-only effect, or another doubt; inactive means no such curve, though single readings can be large; an effect the other way counts as inactive or inconclusive.

Legend:
[1] = qHTS for Inhibitors of Plasmodium falciparum (DD2) proliferation (AID 504314);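 further: parasite DNA measured by SYBR Green fluorescence after red cell lysis; plate controls were DMSO vehicle for no effect and artemisinin wells for full effect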
Summary of the method: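 Erythrocytes infected with P. falciparum (0.3% parasitemia, 2.5% hematocrit final) were incubated with compounds for 72 h at 37C, 5% CO2. Parasite DNA was detected by SYBR Green I fluorescence after saponin/Triton lysis, normalized to artemisinin (0.29 uM) and DMSO controls.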

[2] = qHTS for Inhibitors of Plasmodium falciparum (GB4) proliferation (AID 504315);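 further: 0% = DMSO vehicle and -100% = 0.29 µM artemisinin control; nearly all actives have a fitted effect of over 50% in size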
Summary of the method: (§1)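 Erythrocytes infected with P. falciparum line (0.3% parasitemia, 2.5% hematocrit final) incubated with compounds 72 h at 37 °C, 5% CO2; SYBR Green lysis buffer added, fluorescence read next day. Normalized to 0.29 uM artemisinin and DMSO.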

[3] = qHTS for Inhibitors of Plasmodium falciparum (7G8) proliferation (AID 504316);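 further: series mostly up to about 6.7 µM; 0% = DMSO vehicle and -100% = 0.29 µM artemisinin full kill; nearly all actives have a fitted effect of over 65% in size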
Summary of the method: as §1

[4] = qHTS for Inhibitors of Plasmodium falciparum (CP250) proliferation (AID 504320);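 further: plate controls were DMSO vehicle for no effect and 0.29 µM artemisinin control for full effect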
Summary of the method: as §1

[5] = qHTS for Inhibitors of Plasmodium falciparum (HB3) proliferation (AID 504318);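 further: 0% = DMSO vehicle and -100% = artemisinin control; nearly all actives have a fitted effect of over 60% in size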
Summary of the method: as §1

[6] = target: Cytochrome P450 2C9 (Homo sapiens) (UniProt P11712); experiment: qHTS Assay for Inhibitors and Substrates of Cytochrome P450 2C9 (AID 883); further: on the % scale 0 is the no-effect control and ±100 the full control effect; nearly all actives have a fitted effect of over 60% in size
Chain of Cytochrome P450 2C9 (Homo sapiens) (P11712 whole entry, looked up): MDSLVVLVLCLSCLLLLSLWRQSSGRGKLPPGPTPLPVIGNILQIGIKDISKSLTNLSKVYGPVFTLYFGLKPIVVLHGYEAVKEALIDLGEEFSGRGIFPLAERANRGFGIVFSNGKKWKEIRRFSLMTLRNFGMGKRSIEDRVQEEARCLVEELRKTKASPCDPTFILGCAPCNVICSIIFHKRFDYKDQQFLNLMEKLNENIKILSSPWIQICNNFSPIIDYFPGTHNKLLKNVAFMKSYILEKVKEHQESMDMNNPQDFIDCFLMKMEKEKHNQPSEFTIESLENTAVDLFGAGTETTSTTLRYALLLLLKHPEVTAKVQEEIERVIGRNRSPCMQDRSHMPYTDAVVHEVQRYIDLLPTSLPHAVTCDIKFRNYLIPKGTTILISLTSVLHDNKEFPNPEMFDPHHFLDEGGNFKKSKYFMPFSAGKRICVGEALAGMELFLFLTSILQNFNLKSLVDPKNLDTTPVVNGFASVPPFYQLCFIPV
Summary of the method: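 Luminescent read-out of deoxyluciferin hydroxylation, normalized to 57uM sulphaphenazole (AC100). Reaction: 10nM enzyme, 100uM Luciferin-H (equal to KM), 25mM KPO4, 10 min compound preincubation, then 60 min with NADPH regeneration, both at 37C.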

[7] = target: Cytochrome P450 3A4 (Homo sapiens) (UniProt P08684); experiment: qHTS Assay for Activators of Cytochrome P450 3A4 (AID 885); further: nearly all actives have a fitted effect of over 65% in size
Chain of Cytochrome P450 3A4 (Homo sapiens) (P08684 whole entry, looked up): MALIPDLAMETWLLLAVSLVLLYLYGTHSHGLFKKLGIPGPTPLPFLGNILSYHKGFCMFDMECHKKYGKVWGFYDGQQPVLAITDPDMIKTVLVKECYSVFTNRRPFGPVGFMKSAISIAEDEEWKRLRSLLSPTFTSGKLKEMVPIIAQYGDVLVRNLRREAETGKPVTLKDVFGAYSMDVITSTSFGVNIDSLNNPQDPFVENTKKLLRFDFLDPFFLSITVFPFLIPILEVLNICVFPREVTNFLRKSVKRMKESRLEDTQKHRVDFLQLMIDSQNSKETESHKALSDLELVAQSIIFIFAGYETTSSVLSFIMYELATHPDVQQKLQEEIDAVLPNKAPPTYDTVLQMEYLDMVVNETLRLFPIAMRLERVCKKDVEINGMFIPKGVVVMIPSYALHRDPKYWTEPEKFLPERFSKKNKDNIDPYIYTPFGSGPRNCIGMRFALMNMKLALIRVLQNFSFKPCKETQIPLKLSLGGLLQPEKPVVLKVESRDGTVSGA
Summary of the method: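 20nM CYP3A4 + 25uM Luciferin-PPXE (=KM), 200mM KPO4; cpd 10 min RT; NADPH regen, 60 min RT; stop w/ detection buffer, 20 min; luminescence. Normalized to 57 uM ketoconazole.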

C=CCN1c2ccccc2[C@]23C[C@@H](C(=O)OC)N=C2NC(C(=O)OC)=C(C(=O)OC)[C@H]13
inactive: Potency [1] | Potency [2] | Potency [3] | Potency [4]

COC(=O)CCC(=O)OC1(C)C(=O)C=C2C=C(C3CC3)N(CCN3CCOCC3)C=C2C1=O (stereo not drawn)
inactive: Potency [1] | Potency [2] | Potency [3] | Potency [5] | Potency [4]

CCCCc1nc2c(c3c1C[C@H](C)OC3)CN(S(=O)(=O)c1ccc3c(c1)OCCN3C)CC2
inactive: Potency [1] | Potency [2] | Potency [3] | Potency [4]

CCOC(=O)CN1C(=O)N[C@@H](c2ccccc2)[C@@H](C(=O)OC)[C@H]1C
inactive: Potency [1] | Potency [2] | Potency [3] | Potency [5] | Potency [4]

COC(=O)C1=C(C)N(Cc2ccco2)C(=O)N[C@@H]1c1ccco1
inactive: Potency [1] | Potency [2] | Potency [3] | Potency [5] | Potency [4]

COC(=O)N1CCc2cc(OC)c(OC)cc2C1Cc1ccc(OC)cc1 (stereo not drawn)
inactive: Potency [6] | activity change, positive = activation [7] -32.2% [at 11.4 µM] | Potency [1] | Potency [2] | Potency [3] | Potency [5] | Potency [4]

COC(=O)CCC(=O)OC1(C)C(=O)C=C2C=C(C3CC3)N(C(CO)CO)C=C2C1=O (stereo not drawn)
inactive: Potency [1] | Potency [2] | Potency [3] | Potency [5] | Potency [4]

COC(=O)CCCC1=CC2=C(c3ccccc3)C(=O)C(C)(OC(=O)C3CCCC3)C(=O)C2=CN1C1CCCC1 (stereo not drawn)
inactive: Potency [1] | Potency [2] | Potency [3] | Potency [4]

COC(=O)CCCC1=CC2=CC(=O)C(C)(OC(=O)c3cccs3)C(=O)C2=CN1Cc1ccccc1 (stereo not drawn)
inactive: Potency [1] | Potency [2] | Potency [3] | Potency [5] | Potency [4]

CC=Cc1cc2ccccc2c2c(C(=O)OC)c(C(=O)OC)c(C(=O)OC)n12
inactive: Potency [1] | Potency [2] | Potency [3] | Potency [4]
